Data published in the supplement of paper PMC12645437, “Orthogonal IMiD-Degron Pairs Induce Selective Protein Degradation in Cells” (ACS Chemical Biology, 2025).
The full ranking holds about 8,300 sequences; the median of “log2 fold change of degron read counts, EGFP-low vs EGFP+ sorted cells (limma voom), compound-induced degradation” is about -1.1, and the highest 2% start at about 3.2. The list comes from a sample in which the highest values are over-represented; it also holds similar and randomly drawn sequences.

T1: CRBN, Q96SW2
T1 chain: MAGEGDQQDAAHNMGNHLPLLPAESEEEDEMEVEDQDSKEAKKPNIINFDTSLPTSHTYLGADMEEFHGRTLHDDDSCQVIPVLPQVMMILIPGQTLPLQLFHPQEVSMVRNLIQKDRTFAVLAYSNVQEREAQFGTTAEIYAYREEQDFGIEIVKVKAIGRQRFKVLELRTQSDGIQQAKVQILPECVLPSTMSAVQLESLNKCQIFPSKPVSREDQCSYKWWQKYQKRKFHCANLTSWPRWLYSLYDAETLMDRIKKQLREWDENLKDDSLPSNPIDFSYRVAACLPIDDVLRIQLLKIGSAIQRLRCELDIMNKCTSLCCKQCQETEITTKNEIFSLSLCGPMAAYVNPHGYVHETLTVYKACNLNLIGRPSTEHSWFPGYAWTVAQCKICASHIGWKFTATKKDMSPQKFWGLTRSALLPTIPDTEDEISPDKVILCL


Target: T1, CRBN, Q96SW2
Assay: log2 fold change of degron read counts, EGFP-low vs EGFP+ sorted cells (limma voom), compound-induced degradation; higher = more compound-induced degradation of the degron-EGFP fusion; degrons are variants of IKZF1/3 zinc finger 2; compound dose not given here
Details: Jurkat, 18 h
[1] = compound: compound 19 (5-tert-butyl-thalidomide)
[2] = compound: compound 22 (5-morpholino-thalidomide)
[3] = compound: compound 33 (diphenyl IMiD analogue)
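Also: pooled lentiviral library of zinc finger degron-EGFP fusions in mCherry-positive Jurkat cells, FACS-sorted after compound exposure, with degron abundance counted by next-generation sequencing.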

Sequence | log2 fold change of degron read counts [1] | log2 fold change of degron read counts [2] | log2 fold change of degron read counts [3] | log2 fold change of degron read counts (compound: thalidomide)
FVCPQCGAFFTQKGNLLRHIKL [46F_47V_49P_50Q_52G_53A_54F_55F_67L_, Q9UKT9] | -1.99 | -1.44 | -0.515 | -0.988
FCCPICGHFFTQKGNLLRHIKL [46F_47C_49P_50I_52G_53H_54F_55F_67L_, Q9UKT9] | -1.42 | -2.1 | -1.42 | -1.48
FACEICGHNFTQKGNLLRHIKL [46F_47A_49E_50I_52G_53H_54N_55F_67L_, Q9UKT9] | -2.91 | -3.62 | -3.22 | -3.1
FECSVCGHHFTQKGNLLRHIKL [46F_47E_49S_50V_52G_53H_54H_55F_67L_, Q9UKT9] | -3.39 | -3.71 | -3.71 | -3.11
FRCPICGHVFTQKGNLLRHIKL [46F_47R_49P_50I_52G_53H_54V_55F_67L_, Q9UKT9] | -2.24 | -2.31 | -0.964 | -1.86
LACEICGFFCTQKGNLLRHIKL [46L_47A_49E_50I_52G_53F_54F_55C_67L_, Q9UKT9] | 1.23 | 0.591 | 0.235 | 0.329
FKCEICGHCFTQKGNLLRHIKL [46F_47K_49E_50I_52G_53H_54C_55F_67L_, Q9UKT9] | -2.38 | -3.82 | -3.48 | -2.98
FQCEICGHGFTQKGNLLRHIKL [46F_47Q_49E_50I_52G_53H_54G_55F_67L_, Q9UKT9] | -3.85 | -4.27 | -2.95 | -2.21
LFCNQCGFYCTQKGNLLRHIKL [46L_47F_49N_50Q_52G_53F_54Y_55C_67L_, Q9UKT9] | -0.734 | -0.67 | -0.837 | -0.422
FRCPICGARFTQKGNLLRHIKL [46F_47R_49P_50I_52G_53A_54R_55F_67L_, Q9UKT9] | -0.853 | -0.665 | -0.334 | 0.377
FWCPICGARFTQKGNLLRHIKL [46F_47W_49P_50I_52G_53A_54R_55F_67L_, Q9UKT9] | 2.78 | 3.66 | 1.23 | 1.15
FECPICGARFTQKGNLLRHIKL [46F_47E_49P_50I_52G_53A_54R_55F_67L_, Q9UKT9] | 0.918 | -0.107 | 1.75 | 3.37
FSCPICGARFTQKGNLLRHIKL [46F_47S_49P_50I_52G_53A_54R_55F_67L_, Q9UKT9] | 2.63 | 2.4 | 0.555 | 1.65
FNCPICGARFTQKGNLLRHIKL [46F_47N_49P_50I_52G_53A_54R_55F_67L_, Q9UKT9] | 2.1 | 1.39 | -0.35 | 0.971
FGCPICGARFTQKGNLLRHIKL [46F_47G_49P_50I_52G_53A_54R_55F_67L_, Q9UKT9] | 3.39 | 2.28 | 0.0226 | 1.05
FQCPICGALFTQKGNLLRHIKL [46F_47Q_49P_50I_52G_53A_54L_55F_67L_, Q9UKT9] | -1.04 | 1.75 | 1.86 | 3.37
FVCPICGALFTQKGNLLRHIKL [46F_47V_49P_50I_52G_53A_54L_55F_67L_, Q9UKT9] | -0.961 | 0.498 | 1.25 | 1.5
FLCPICGARFTQKGNLLRHIKL [46F_47L_49P_50I_52G_53A_54R_55F_67L_, Q9UKT9] | 0.407 | -0.333 | 0.469 | 1.92
FSCPICGALFTQKGNLLRHIKL [46F_47S_49P_50I_52G_53A_54L_55F_67L_, Q9UKT9] | 0.486 | -0.0754 | 2.59 | 0.134
FVCPICGARFTQKGNLLRHIKL [46F_47V_49P_50I_52G_53A_54R_55F_67L_, Q9UKT9] | 0.924 | 2.47 | 0.874 | 2.71
FYCPICGARFTQKGNLLRHIKL [46F_47Y_49P_50I_52G_53A_54R_55F_67L_, Q9UKT9] | 2.38 | 2.5 | 0.405 | -0.0683
FWCNQCGRQFTQKGNLLRHIKL [46F_47W_49N_50Q_52G_53R_54Q_55F_67L_, Q9UKT9] | -1.77 | -1.3 | -1.46 | -1.87
FACEICGRNFTQKGNLLRHIKL [46F_47A_49E_50I_52G_53R_54N_55F_67L_, Q9UKT9] | -0.441 | -1.8 | -2.25 | -1.66
FICNVCGALFTQKGNLLRHIKL [46F_47I_49N_50V_52G_53A_54L_55F_67L_, Q9UKT9] | -2.12 | -1.66 | 0.0338 | -0.727
FVCDICGALFTQKGNLLRHIKL [46F_47V_49D_50I_52G_53A_54L_55F_67L_, Q9UKT9] | -1.73 | -0.858 | -0.0343 | -0.433
FCCPICGRFFTQKGNLLRHIKL [46F_47C_49P_50I_52G_53R_54F_55F_67L_, Q9UKT9] | -0.555 | -0.77 | 0.987 | -0.278
FGCPICGHEFTQKGNLLRHIKL [46F_47G_49P_50I_52G_53H_54E_55F_67L_, Q9UKT9] | -1.93 | -2.76 | -2.07 | -2.26
FWCNQCGHTFTQKGNLLRHIKL [46F_47W_49N_50Q_52G_53H_54T_55F_67L_, Q9UKT9] | -1.74 | -2.28 | -2.22 | -1.67
